From publication PMC11006913
Changes are numbered by the printed parent chain.

Key:
Test in all cases: PBM; 200 nM protein, PBS
Details in all cases: dsDNA, one strand shown
NKX2-6 [1] = biological target: T1, NKX2-6 (Homo sapiens, UniProt A6NCS4 118-204)
T1 sequence: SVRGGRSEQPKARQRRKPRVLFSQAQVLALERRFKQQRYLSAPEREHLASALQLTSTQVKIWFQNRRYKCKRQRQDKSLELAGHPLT

NKX2-6 [2] = biological target: T2, NKX2-6 (Homo sapiens, UniProt A6NCS4 118-204, F151L)
T2 sequence: T1 sequence with F34L

ALX3 [3] = biological target: ALX3 (Homo sapiens, UniProt O95076 139-225)
ALX3 [4] = biological target: ALX3 (Homo sapiens, UniProt O95076 139-225, L168Q)
VAX1 [5] = biological target: VAX1 (Homo sapiens, UniProt Q5SQQ9 86-172)
VAX1 [6] = biological target: VAX1 (Homo sapiens, UniProt Q5SQQ9 86-172, T142I)
VAX1 [7] = biological target: VAX1 (Homo sapiens, UniProt Q5SQQ9 86-172, K157R)
PITX2 = PITX2 (Homo sapiens, UniProt Q99697 72-157)

Sequence of ALX3 (Homo sapiens, UniProt O95076 139-225, L168Q) (O95076 139-225 L168Q): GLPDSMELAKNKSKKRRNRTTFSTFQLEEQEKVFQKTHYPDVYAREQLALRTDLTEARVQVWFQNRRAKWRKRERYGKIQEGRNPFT
Sequence of ALX3 (Homo sapiens, UniProt O95076 139-225) (O95076 139-225): as the sequence (O95076 139-225 L168Q) above, with Q30L counted along it
Sequence of VAX1 (Homo sapiens, UniProt Q5SQQ9 86-172, T142I) (Q5SQQ9 86-172 T142I): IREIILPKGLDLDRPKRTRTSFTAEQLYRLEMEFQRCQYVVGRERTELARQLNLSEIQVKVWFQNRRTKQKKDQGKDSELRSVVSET
Sequence of VAX1 (Homo sapiens, UniProt Q5SQQ9 86-172) (Q5SQQ9 86-172): as the sequence (Q5SQQ9 86-172 T142I) above, with I57T counted along it
Sequence of VAX1 (Homo sapiens, UniProt Q5SQQ9 86-172, K157R) (Q5SQQ9 86-172 K157R): as the sequence (Q5SQQ9 86-172 T142I) above, with I57T, K72R counted along it

ACCAGAGC
binding signal (NKX2-6 [1]): 9.39 upbm affinity estimate (log intensity, higher = more binding, comparable within an allelic series)
binding signal (NKX2-6 [2]): 9.5 upbm affinity estimate (log intensity, higher = more binding, comparable within an allelic series)

CCCGGAAA
binding signal (NKX2-6 [1]): 9.48 upbm affinity estimate (log intensity, higher = more binding, comparable within an allelic series)
binding signal (NKX2-6 [2]): 9.48 upbm affinity estimate (log intensity, higher = more binding, comparable within an allelic series)

ACTTACAT
binding signal (NKX2-6 [1]): 11.6 upbm affinity estimate (log intensity, higher = more binding, comparable within an allelic series)
binding signal (ALX3 [3]): 8.97 upbm affinity estimate (log intensity, higher = more binding, comparable within an allelic series)
binding signal (ALX3 [4]): 8.46 upbm affinity estimate (log intensity, higher = more binding, comparable within an allelic series)
binding signal (NKX2-6 [2]): 9.95 upbm affinity estimate (log intensity, higher = more binding, comparable within an allelic series)

CCTTAAGA
binding signal (NKX2-6 [1]): 12.4 upbm affinity estimate (log intensity, higher = more binding, comparable within an allelic series)
binding signal (NKX2-6 [2]): 10.1 upbm affinity estimate (log intensity, higher = more binding, comparable within an allelic series)

GATACTTA
binding signal (NKX2-6 [1]): 13.3 upbm affinity estimate (log intensity, higher = more binding, comparable within an allelic series)
binding signal (NKX2-6 [2]): 10.5 upbm affinity estimate (log intensity, higher = more binding, comparable within an allelic series)

ACGGGACT
binding signal (NKX2-6 [1]): 9.76 upbm affinity estimate (log intensity, higher = more binding, comparable within an allelic series)
binding signal (NKX2-6 [2]): 9.42 upbm affinity estimate (log intensity, higher = more binding, comparable within an allelic series)

GTTCCACA
binding signal (NKX2-6 [1]): 9.21 upbm affinity estimate (log intensity, higher = more binding, comparable within an allelic series)
binding signal (NKX2-6 [2]): 9.42 upbm affinity estimate (log intensity, higher = more binding, comparable within an allelic series)

ATCCGCAG
binding signal (NKX2-6 [1]): 9.55 upbm affinity estimate (log intensity, higher = more binding, comparable within an allelic series)
binding signal (NKX2-6 [2]): 9.47 upbm affinity estimate (log intensity, higher = more binding, comparable within an allelic series)

AGACGGCC
binding signal (NKX2-6 [1]): 9.28 upbm affinity estimate (log intensity, higher = more binding, comparable within an allelic series)
binding signal (NKX2-6 [2]): 9.16 upbm affinity estimate (log intensity, higher = more binding, comparable within an allelic series)

CGTTTGCC
binding signal (NKX2-6 [1]): 9.35 upbm affinity estimate (log intensity, higher = more binding, comparable within an allelic series)
binding signal (NKX2-6 [2]): 9.53 upbm affinity estimate (log intensity, higher = more binding, comparable within an allelic series)

CGCTTAAG
binding signal (NKX2-6 [1]): 12.2 upbm affinity estimate (log intensity, higher = more binding, comparable within an allelic series)
binding signal (VAX1 [5]): 9.23 upbm affinity estimate (log intensity, higher = more binding, comparable within an allelic series)
binding signal (NKX2-6 [2]): 9.9 upbm affinity estimate (log intensity, higher = more binding, comparable within an allelic series)
binding signal (VAX1 [6]): 8.86 upbm affinity estimate (log intensity, higher = more binding, comparable within an allelic series)
binding signal (VAX1 [7]): 9.02 upbm affinity estimate (log intensity, higher = more binding, comparable within an allelic series)

ACACCCGT
binding signal (NKX2-6 [1]): 8.98 upbm affinity estimate (log intensity, higher = more binding, comparable within an allelic series)
binding signal (NKX2-6 [2]): 9.33 upbm affinity estimate (log intensity, higher = more binding, comparable within an allelic series)

ACCCAGGC
binding signal (NKX2-6 [1]): 8.77 upbm affinity estimate (log intensity, higher = more binding, comparable within an allelic series)
binding signal (NKX2-6 [2]): 9.31 upbm affinity estimate (log intensity, higher = more binding, comparable within an allelic series)

CTGTGGCC
binding signal (NKX2-6 [1]): 9.24 upbm affinity estimate (log intensity, higher = more binding, comparable within an allelic series)
binding signal (PITX2): 7.86 upbm affinity estimate (log intensity, higher = more binding, comparable within an allelic series)
binding signal (NKX2-6 [2]): 9.38 upbm affinity estimate (log intensity, higher = more binding, comparable within an allelic series)

CCGTTGGC
binding signal (NKX2-6 [1]): 9.2 upbm affinity estimate (log intensity, higher = more binding, comparable within an allelic series)
binding signal (NKX2-6 [2]): 9.41 upbm affinity estimate (log intensity, higher = more binding, comparable within an allelic series)

ACCTCTCA
binding signal (NKX2-6 [1]): 12 upbm affinity estimate (log intensity, higher = more binding, comparable within an allelic series)
binding signal (NKX2-6 [2]): 9.82 upbm affinity estimate (log intensity, higher = more binding, comparable within an allelic series)

CAGACGGG
binding signal (NKX2-6 [1]): 9.56 upbm affinity estimate (log intensity, higher = more binding, comparable within an allelic series)
binding signal (NKX2-6 [2]): 9.37 upbm affinity estimate (log intensity, higher = more binding, comparable within an allelic series)

CACGGGTC
binding signal (NKX2-6 [1]): 9.25 upbm affinity estimate (log intensity, higher = more binding, comparable within an allelic series)
binding signal (NKX2-6 [2]): 9.31 upbm affinity estimate (log intensity, higher = more binding, comparable within an allelic series)

CCAGAATC
binding signal (NKX2-6 [1]): 9.71 upbm affinity estimate (log intensity, higher = more binding, comparable within an allelic series)
binding signal (NKX2-6 [2]): 9.51 upbm affinity estimate (log intensity, higher = more binding, comparable within an allelic series)

ACGGCACG
binding signal (NKX2-6 [1]): 9.26 upbm affinity estimate (log intensity, higher = more binding, comparable within an allelic series)
binding signal (NKX2-6 [2]): 9.49 upbm affinity estimate (log intensity, higher = more binding, comparable within an allelic series)

CCCAAGGC
binding signal (NKX2-6 [1]): 9.12 upbm affinity estimate (log intensity, higher = more binding, comparable within an allelic series)
binding signal (NKX2-6 [2]): 9.27 upbm affinity estimate (log intensity, higher = more binding, comparable within an allelic series)

AGCTGCAG
binding signal (NKX2-6 [1]): 9.32 upbm affinity estimate (log intensity, higher = more binding, comparable within an allelic series)
binding signal (NKX2-6 [2]): 9.44 upbm affinity estimate (log intensity, higher = more binding, comparable within an allelic series)

CACTCTGG
binding signal (NKX2-6 [1]): 11.6 upbm affinity estimate (log intensity, higher = more binding, comparable within an allelic series)
binding signal (NKX2-6 [2]): 9.66 upbm affinity estimate (log intensity, higher = more binding, comparable within an allelic series)

AAATACTC
binding signal (NKX2-6 [1]): 11.4 upbm affinity estimate (log intensity, higher = more binding, comparable within an allelic series)
binding signal (NKX2-6 [2]): 9.88 upbm affinity estimate (log intensity, higher = more binding, comparable within an allelic series)

CGTCTGGC
binding signal (NKX2-6 [1]): 9.46 upbm affinity estimate (log intensity, higher = more binding, comparable within an allelic series)
binding signal (NKX2-6 [2]): 9.41 upbm affinity estimate (log intensity, higher = more binding, comparable within an allelic series)

CACCGCGC
binding signal (NKX2-6 [1]): 8.99 upbm affinity estimate (log intensity, higher = more binding, comparable within an allelic series)
binding signal (NKX2-6 [2]): 9.25 upbm affinity estimate (log intensity, higher = more binding, comparable within an allelic series)

CCGGCACC
binding signal (NKX2-6 [1]): 9.34 upbm affinity estimate (log intensity, higher = more binding, comparable within an allelic series)
binding signal (NKX2-6 [2]): 9.34 upbm affinity estimate (log intensity, higher = more binding, comparable within an allelic series)

GGCACAGA
binding signal (NKX2-6 [1]): 9.3 upbm affinity estimate (log intensity, higher = more binding, comparable within an allelic series)
binding signal (NKX2-6 [2]): 9.37 upbm affinity estimate (log intensity, higher = more binding, comparable within an allelic series)

CGTCCGTA
binding signal (NKX2-6 [1]): 9.42 upbm affinity estimate (log intensity, higher = more binding, comparable within an allelic series)
binding signal (NKX2-6 [2]): 9.44 upbm affinity estimate (log intensity, higher = more binding, comparable within an allelic series)

GACCACTC
binding signal (NKX2-6 [1]): 12.3 upbm affinity estimate (log intensity, higher = more binding, comparable within an allelic series)
binding signal (NKX2-6 [2]): 9.92 upbm affinity estimate (log intensity, higher = more binding, comparable within an allelic series)

AAGGGTCA
binding signal (NKX2-6 [1]): 11.8 upbm affinity estimate (log intensity, higher = more binding, comparable within an allelic series)
binding signal (NKX2-6 [2]): 10 upbm affinity estimate (log intensity, higher = more binding, comparable within an allelic series)

CCGCGTTC
binding signal (NKX2-6 [1]): 9.4 upbm affinity estimate (log intensity, higher = more binding, comparable within an allelic series)
binding signal (NKX2-6 [2]): 9.39 upbm affinity estimate (log intensity, higher = more binding, comparable within an allelic series)

GGCCCGTA
binding signal (NKX2-6 [1]): 9.15 upbm affinity estimate (log intensity, higher = more binding, comparable within an allelic series)
binding signal (NKX2-6 [2]): 9.45 upbm affinity estimate (log intensity, higher = more binding, comparable within an allelic series)

CAGCCGTC
binding signal (NKX2-6 [1]): 9.5 upbm affinity estimate (log intensity, higher = more binding, comparable within an allelic series)
binding signal (NKX2-6 [2]): 9.26 upbm affinity estimate (log intensity, higher = more binding, comparable within an allelic series)

CAGTCTGC
binding signal (NKX2-6 [1]): 9.37 upbm affinity estimate (log intensity, higher = more binding, comparable within an allelic series)
binding signal (NKX2-6 [2]): 9.38 upbm affinity estimate (log intensity, higher = more binding, comparable within an allelic series)

GTTGATGA
binding signal (NKX2-6 [1]): 10.9 upbm affinity estimate (log intensity, higher = more binding, comparable within an allelic series)
binding signal (NKX2-6 [2]): 9.75 upbm affinity estimate (log intensity, higher = more binding, comparable within an allelic series)
